# Assay results: PubChem BioAssay AID504339 (National Center for Advancing Translational Sciences (NCATS), 2011)
# Out of some 390,000 compounds screened, about 17,000 (4.4%) were called active. Not shown: some 8% with an inconclusive outcome. The call rests on the fitted dose curve; in most records, active means well fitted inhibition curve with a large enough effect; inconclusive means small, poorly fitted or top-dose-only effect; inactive means no such curve, though single readings can be large or run the other way. The list comes from a sample in which actives are over-represented; it also holds similar structures and randomly drawn compounds. Where a call stands in place of a potency, no number is given.
# Molecular target: Lysine-specific demethylase 4A (Homo sapiens) (UniProt O75164)
# Assay: qHTS Assay for Inhibitors of JMJD2A-Tudor Domain; further: nearly all actives have a fitted effect of over 50% in size
# Conditions: AlphaScreen JMJD2A-Tudor / H3K4me3 peptide binding; series mostly up to 114 µM
# Text: JMJD2A is a jumonji-domain-containing lysine demethylase that uses Fe(II) together with 2-OG to effect oxidative demethylation of histones. Methylation is one of many […] modification that affect epigenetic transcription. […] It is proposed that the functions of JmjD2A binding to the histones, is to maintain marks after they are installed and to spread the modifications by […], establishing a self-propagating cycle for rapid methylation over a large area of chromatin. […] Thus, small molecule targeting of the JMJD2A-tudor domain interaction with its target methylhistone mark is expected to enable sophisticated experiments probing the fine regulatory pathways leading to selective demethylation of a given methyllysine locus based on the methylation state of adjacent histone marks. A quantitative high throughput AlphaScreen has been developed to identify small molecule inhibitors based on a protocol published by NCGC and SGC [4].
# Although AlphaScreen has significant advantages with its utility in a variety of epigenetic target assays, the primary screening data provided in this deposition should be used with caution due to the prevalence of screening artifacts. The top compound concentration tested was high (>100uM) in this assay, which increases number of actives and potential artifacts. An AlphaScreen counterscreen is highly recommended to be run against any putative actives to eliminate non-specific artifacts. Alternatively, one can use other AlphaScreen assays in PubChem to filter out promiscuous hits.
# [1] Lee, J. et al. Distinct binding modes specify the recognition of methylated histone H3K4 and H4K20 by JMJD2A-tudor. Nat Struct Mol Biol. 15(1); 109-11. 2008. PMID: 18084306
# [2] Yasgar, et al. Compound Management for Quantitative High-Throughput Screening. JALA. 2008 Apr;13(2):79-89. PMID: 18496600
# [3] Inglese, et al. Quantitative high-throughput screening: a titration-based approach that efficiently identifies biological activities in large chemical libraries. Proc Natl Acad Sci. 1;103(31):11473-8. 2006. PMID: 16864780
# [4] Quinn et al. A homogeneous method for investigation of methyl-dependent protein-protein interactions in epigenetics. Nucleic Acids Res., 38(2):e11. 2010. PMID: […]
# [5] Baell,Holloway. New substructure filters for removal of pan assay interference compounds (PAINS) from screening libraries and for their exclusion in bioassays. J Med Chem. 53(7):2719-40. 2010. PMID: 20131845
# NIH Molecular Libraries Probe Production Network [MLPCN]
# NIH Chemical Genomics Center [NCGC]
# Structural Genomics Consortium (SGC)
# To each well of a 1,536w plate, 2ul of JMJD2A-Tudor (final 100nM) and 1ul biotinylated histone peptide methylated at Lys4 [b-H3(1-18)K4me3] (final 50nM) were added in 1x PBS buffer, pH 7.4, containing 0.01% Tween-20, using a nanoliter dispenser. Formation of a protein-peptide complex proceeded at room temperature for 30 min. A Kalypsys pin-tool transferred 23nl of library compound solution in DMSO to each well. Following a 30 min incubation of the protein-peptide complex with compounds at room temperature, a mixture of 40 µg/mL each streptavidin-coated donor and nickel chelate acceptor AlphaScreen beads (final 10 µg/mL) was added in a 1ul dispense for a final volume of 4ul, followed by a brief centrifugation (1000 rpm, 1 min). Plates were incubated protected from the light for 20 min at room temperature. Microplates were then read on an EnVision multilabel plate reader using the 1,536 plate HTS AlphaScreen aperture (excitation time 80 ms, measurement time 240 ms).
# Potency means the concentration at half of the fitted maximal effect.
# Sequence of Lysine-specific demethylase 4A (Homo sapiens) (O75164 whole entry, looked up, the tested form may be a part): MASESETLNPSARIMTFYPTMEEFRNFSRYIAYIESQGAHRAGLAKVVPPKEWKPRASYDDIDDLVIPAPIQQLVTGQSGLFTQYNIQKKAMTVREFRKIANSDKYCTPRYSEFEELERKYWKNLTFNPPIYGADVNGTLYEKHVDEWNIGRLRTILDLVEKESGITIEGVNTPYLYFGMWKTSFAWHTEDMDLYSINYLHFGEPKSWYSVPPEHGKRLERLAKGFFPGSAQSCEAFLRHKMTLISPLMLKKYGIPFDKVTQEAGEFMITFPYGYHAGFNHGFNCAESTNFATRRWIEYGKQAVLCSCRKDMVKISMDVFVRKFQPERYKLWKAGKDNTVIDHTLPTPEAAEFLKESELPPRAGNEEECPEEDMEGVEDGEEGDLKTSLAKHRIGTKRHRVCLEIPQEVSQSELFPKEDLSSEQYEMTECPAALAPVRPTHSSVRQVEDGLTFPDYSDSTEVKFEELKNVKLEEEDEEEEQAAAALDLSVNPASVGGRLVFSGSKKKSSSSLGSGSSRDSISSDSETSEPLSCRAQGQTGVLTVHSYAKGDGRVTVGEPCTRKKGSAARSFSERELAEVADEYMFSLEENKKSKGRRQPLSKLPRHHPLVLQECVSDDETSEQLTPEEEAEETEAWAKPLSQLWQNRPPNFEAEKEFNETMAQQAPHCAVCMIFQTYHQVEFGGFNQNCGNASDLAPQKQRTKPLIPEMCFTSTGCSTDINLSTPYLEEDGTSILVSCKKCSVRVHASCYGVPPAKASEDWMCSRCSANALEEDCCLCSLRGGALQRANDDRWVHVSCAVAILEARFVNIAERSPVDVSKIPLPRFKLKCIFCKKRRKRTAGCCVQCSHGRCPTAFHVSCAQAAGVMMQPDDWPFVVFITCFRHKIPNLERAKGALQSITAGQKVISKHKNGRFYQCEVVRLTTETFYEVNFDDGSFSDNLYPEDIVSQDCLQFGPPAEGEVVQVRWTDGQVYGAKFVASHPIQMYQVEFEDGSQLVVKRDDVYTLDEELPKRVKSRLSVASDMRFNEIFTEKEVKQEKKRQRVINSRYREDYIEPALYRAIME
row,SMILES,Potency
1,Cc1cccc(NC(=O)c2cccc(S(=O)(=O)N3CCCC3)c2)n1,inactive
2,CSc1ccccc1NC(=O)CCS(=O)(=O)c1nc(-c2cccs2)cc(C(F)(F)F)n1,22.4 µM (active)
3,CCOc1ccccc1NC(=O)CN1CCN(S(=O)(=O)c2ccc(Br)cc2)CC1,inactive
4,CC1CCN(C(=O)c2ccc3c(c2)NC(=O)CN3)CC1,inactive
5,CCN(c1ccc(Cl)cc1)S(=O)(=O)c1nnc(NC(=O)c2ccco2)s1,inactive
6,N#C/C(=C(\O)CCl)c1nnc2n1CCCCC2,35.5 µM (active)
7,O=C(Nc1ccc(CN2CCOCC2)cc1)c1cc(Cl)ccc1Cl,inactive
8,COc1cccc(C(=O)NC2=NC(c3ccc(N(C)C)cc3)CC(=O)N2)c1 (stereo unspecified),inactive
9,CCOc1ccccc1NC(=O)CCS(=O)(=O)c1cccc2nsnc12,inactive
10,COc1cccc(N2CCN(S(=O)(=O)c3cc(Br)cc4c3N(C(=O)C3CC3)CC4)CC2)c1,inactive
11,Cc1nc2nc(NCc3cccc(Br)c3)[nH]n2c(=O)c1Cc1ccccc1,inactive
12,O=C(Nc1ccc(Br)cc1)c1ccc(Br)c(S(=O)(=O)NCc2ccccc2)c1,inactive
13,N#C/C(=C(\O)C(F)(F)F)c1nnc2n1CCCCC2,inactive
14,Cn1nnc2c(N3CCN(c4ccccc4)CC3)ncnc21,inactive
15,COc1cc(Cl)ccc1Nc1ncc(C(=O)N2CCN(c3ccccc3OC)CC2)c2ccccc12,inactive
16,CCCCCCCCCOC1OC(CO)C(O)C(O)C1NC(C)=O (stereo unspecified),inactive
17,CCOC(=O)c1cccc(NC(=O)c2cc(CN3CCCC3)on2)c1,inactive
18,COc1ccccc1/C=N/N1CCN(Cc2ccccc2Cl)CC1,44.7 µM (active)
19,Oc1c(CN2CCOCC2)ccc(CN2CCOCC2)c1O,3.55 µM (active)
20,CC(=O)N1c2ccc(S(=O)(=O)N(C)CC(=O)N(C)Cc3ccccc3)cc2CC1C (stereo unspecified),inactive
21,CN(Cc1ccccc1)C(=O)c1cn(C)c2ccc(S(=O)(=O)N3CCCCC3)cc2c1=O,inactive
22,COc1cccc(CNS(=O)(=O)c2ccc3c(c2)CC(C)N3C(=O)C2CCC2)c1 (stereo unspecified),inactive

row,SMILES,Potency
1,COc1cc(C#Cc2ccc3cc(CCCO)oc(=O)c3c2)cc(OC)c1,inactive
2,COc1ccc(C2=Nn3c(nnc3-c3ccccc3O)SC2)cc1,inactive
3,C=CCn1c(CCc2ccc(OC(C)C)cc2)n[nH]c1=S,inactive
4,COc1ccc(-c2cc3ncccc3cn2)cc1,inactive
5,Cc1ccc(Nc2c(-c3ccc(C)s3)nc3ccccn23)cc1,inactive
6,O=C(Nc1nc(-c2ccncc2)cs1)C1COc2ccccc2O1 (stereo unspecified),50.1 µM (active)
7,Cc1ccc(-c2nnc(SCc3ccccc3C)o2)cc1,inactive
8,COc1ccc2cc(C3=CC(=O)C[C@H](c4ccc5c(c4)OCO5)C3)ccc2c1,inactive
9,C=CC1=C(C(=O)O)N2C(=O)[C@@H](NC(=O)/C(=N/OCC(=O)O)c3csc(N)n3)[C@H]2SC1,25.1 µM (active)
10,Cc1c(-c2cccc(NC(=O)C(C)(C)C)c2)nc2ncccn12,inactive
11,COc1ccc(Br)cc1/C=N/Nc1ccc(S(=O)(=O)Nc2ccccc2C(=O)O)cc1[N+](=O)[O-],17.8 µM (active)
12,Cc1ccc(S(=O)(=O)c2cn(Cc3ccccc3)c3cc(N4CCCC4)c(F)cc3c2=O)c(C)c1,inactive
13,COc1cc(/C=C/C(=O)OCC(=O)NC(=O)NCc2ccccc2)ccc1OCC#N,inactive
14,CCOc1cccc(CNC(=O)c2ccc(N3CCCC3)c(NC(=O)Nc3ccccc3CC)c2)c1,inactive
15,CCCCOc1ccc(C(=O)Nc2cccc(-c3nc4ccccc4o3)c2C)cc1,inactive
16,Oc1ccc2nc(Cc3ccccc3)[nH]c2c1,inactive
17,COc1ccc(NC(=O)C2CCCN(S(=O)(=O)c3c(C)[nH]c(=O)[nH]c3=O)C2)c(OC)c1 (stereo unspecified),inactive
18,CN1CCN(CCC(=O)N/N=C/C=C2\N(C)c3ccccc3C2(C)C)CC1,inactive
19,Cc1ccc(C(C)C)cc1OCC(=O)Nc1ccccc1N1CCCC1,inactive
20,CCCCNC(=O)C1CCC(=O)N1CCc1ccccc1 (stereo unspecified),inactive
21,O=S(=O)(c1ccc2c(c1)OCCO2)N1CCN(S(=O)(=O)c2cc(F)ccc2F)CC1,inactive
22,COc1cc(C2C(C(=O)c3cccs3)=C(O)C(=O)N2CCN2CCOCC2)ccc1OCCC(C)C (stereo unspecified),inactive

row,SMILES,Potency
1,CCOc1ccccc1C(=O)Nc1ccc(S(=O)(=O)N2CCCCC2c2cccnc2)cc1 (stereo unspecified),inactive
2,CCc1ccc(Sc2cc(C(=O)NCCCOC(C)C)c3ccccc3n2)cc1,inactive
3,COc1cc(/C=N\NC(=O)C2C(=O)NCC2c2ccccc2)cc(OC)c1O (stereo unspecified),inactive
4,COC(=O)c1sc2ncccc2c1-n1c(C)ccc1C,inactive
5,O=C(CSCc1cnn(-c2ccccc2)c1-n1cccc1)NCc1ccc(Cl)cc1,inactive
6,CC(=O)NC(c1cccs1)c1cc(Cl)c2cccnc2c1O (stereo unspecified),inactive
7,COC(=O)/C=C\C(=O)Nc1cccc([N+](=O)[O-])c1,17.8 µM (active)
8,CCc1cc(-c2nnc(SCC(=O)NC3CC3)n2C)cs1,inactive
9,COc1cccc(-c2nc(S(=O)(=O)c3ccc(C)cc3)c(NCc3ccccc3)o2)c1,inactive
10,COc1ccc(CN2CCNC(=O)C2CC(=O)N(C)Cc2ccccn2)cc1OC (stereo unspecified),14.1 µM (active)
11,C/C=C/c1ccc(OCCOc2ccc(C=O)cc2OC)c(OC)c1,inactive
12,COc1cccc(-n2c(=S)sc3c(=O)n(-c4ccccc4C)c(SCC(=O)O)nc32)c1,inactive
13,CCc1ccc(NC(=O)CCS(=O)(=O)c2cc3c(cc2Cl)NC(=O)CO3)cc1,inactive
14,COC(=O)c1c(NC(=O)CCCOc2ccccc2)sc2c1CCC(C)C2 (stereo unspecified),inactive
15,CCn1c(SCC(=O)c2ccc3ccccc3c2)nnc1-c1cccs1,79.4 µM (active)
16,C=CCn1c(SCC(=O)NC)nnc1C12CC3CC(CC(C3)C1)C2,inactive
17,O=[N+]([O-])c1ccc(N2CCN(c3ccc(O)cc3)CC2)c(Cl)c1,44.7 µM (active)
18,Oc1c(C(c2ccccc2Cl)N2CCOCC2)sc2nc(-c3ccco3)nn12 (stereo unspecified),inactive
19,Cc1ccc(-n2c(-c3ccc(Cl)cc3)n[nH]c2=S)cc1,50.1 µM (active)
20,C#CC(C)(CC)NC(=O)Cn1nnc(-c2ccc(OCc3c(F)cccc3Cl)cc2)n1 (stereo unspecified),inactive
21,O=C(CCS(=O)(=O)c1ccc2c(c1)NC(=O)CO2)Nc1cccc(C(F)(F)F)c1,inactive
22,O=C(CSc1nccn1-c1ccc(F)cc1)Nc1cccc2ccccc12,28.2 µM (active)
